“And” between values parts separate entries of the source, which are not always exact repeats. Equal values may be shown once. Inconclusive results are not listed. Where a structure was tested more than once in an assay, its records may differ in their call. The source made the active and inactive calls. The call rests on the fitted dose curve; in most records, active means well fitted curve in the direction sought with a large enough effect in the repeat runs; inconclusive means weak or mixed curves; inactive means no such curve, though single readings can be large; an effect the other way counts as inactive or inconclusive.

Data on 26 molecules can be found in PubChem BioAssay (Tox21).

Test [1] can be described thus: qHTS assay to identify small molecule agonists of the RXR signaling pathway - cell viability counter screen (AID 1159529). Further: series mostly up to about 77 µM; nearly all actives have a fitted effect of over 50% in size. Put shortly: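 Luminescence from CellTiter-Glo (30 min, RT) measured viability in the same wells as the beta-lactamase reporter readout. Cells: GeneBLAzer RXR-alpha HEK 293T, 2% charcoal-stripped FBS. Compound exposure 16 hr, 37 C.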
For orientation: qHTS replaces the single test concentration by a dilution series.

The nature of test [2]: qHTS assay to identify small molecule antagonists of the retinoid acid receptor (RAR) signaling pathway - cell viability counter screen (AID 1159551). Further: nearly all actives have a fitted effect of over 35% in size. Put shortly:
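Cells (C3RL4) are plated, incubated overnight, dosed with compound in DMSO, then given retinol at 1 uM final. After 6 h at 37 C, CellTiter-Glo is added and luminescence read following 30 min at room temperature.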

The nature of test [3]: qHTS assay to identify small molecule antagonists of the retinoic acid receptor (RAR) signaling pathway (AID 1159552; further: nearly all actives have a fitted effect of over 50% in size). Put shortly:
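Luminescence from a RARE luciferase reporter in C3RL4 cells served as read-out. Cells received compounds together with 1 uM final retinol and incubated 6 hr at 37 C before detection reagent was added for 30 min at room temperature.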

Test [4] in a line: qHTS assay to identify small molecule agonists of the retinoic acid receptor (RAR) signaling pathway (AID 1159553). Put shortly:
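Seed C3RL4 reporter cells at 1,000 per well and incubate overnight at 37 C. Add compounds in DMSO, incubate 6 hr. Add luciferase reagent, wait 30 min at room temperature, read luminescence.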

Test [5] is described as follows: qHTS assay to identify small molecule antagonists of the estrogen related receptor (ERR) signaling pathway - cell viability counter screen (AID 1224818). Further: series mostly up to about 46 µM. Put shortly: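 ERR cells, 2,000/well; 6 h settle at 37 C/5% CO2; compound pin transfer (DMSO); 17.5 h at 37 C; CellTiter-Fluor, 30 min, fluorescence read.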
Test [6] can be described thus: qHTS assay to identify small molecule antagonists of the estrogen related receptor signaling pathway with the pleiotropic PPARgamma coactivator (PGC) cell viability counter screen (AID 1224822; further: series mostly up to about 46 µM). Put shortly: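 Multiplexed viability counter screen run in PGC/ERR cells treated with compounds for 17.5 h at 37 C; live-cell protease signal measured by CellTiter-Fluor fluorescence.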

The nature of test [7]: qHTS assay to identify small molecule antagonists of the estrogen related receptor (ERR) signaling pathway from Tox21 library - cell viability counter screen (AID 1224834). Further: nearly all actives have a fitted effect of over 30% in size. Put shortly:
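ERR cells, 2,000/well; 6 h settle at 37 C/5% CO2; pin-tool compound transfer in DMSO; 17.5 h at 37 C; CellTiter-Fluor, 30 min; fluorescence intensity.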

The nature of test [8]: qHTS assay to identify small molecule agonists of the constitutive androstane receptor (CAR) signaling pathway - cell viability counter screen (AID 1224836). Further: series mostly up to about 92 µM; nearly all actives have a fitted effect of over 45% in size. Put shortly:
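Viability read-out: CellTiter-Fluor fluorescence after 23 h compound exposure at 37 C/5% CO2 in double-stable HepG2-CYP2B6-hCAR cells, with PK11195 present at 0.75 uM final; compounds tested in 15-point titration.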

A short description of test [9]: qHTS assay to identify small molecule antagonists of the constitutive androstane receptor (CAR) signaling pathway - cell viability counter screen (AID 1224837). Further: series mostly up to about 92 µM; nearly all actives have a fitted effect of over 45% in size. Put shortly:
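Viability was measured with CellTiter-Fluor in a HepG2 line carrying stably transfected hCAR and a CYP2B6-2.2kb construct. Cells were exposed for 23 hr at 37 C to 15 compound concentrations with 50 nM CITCO as agonist.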

The target of test [10] is Luciferin 4-monooxygenase (Photinus pyralis) (UniProt P08659). In words: qHTS assay to identify small molecule inhibitors of firefly luciferase (AID 1224835). Further: nearly all actives have a fitted effect of over 25% in size. Further: potency means the concentration at half of the fitted maximal effect. Put shortly: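 Quantitative HTS format; KM concentrations of both substrates. Purified P. pyralis FLuc activity quantified from luminescence images.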
Sequence of Luciferin 4-monooxygenase (Photinus pyralis) (P08659 whole entry, looked up): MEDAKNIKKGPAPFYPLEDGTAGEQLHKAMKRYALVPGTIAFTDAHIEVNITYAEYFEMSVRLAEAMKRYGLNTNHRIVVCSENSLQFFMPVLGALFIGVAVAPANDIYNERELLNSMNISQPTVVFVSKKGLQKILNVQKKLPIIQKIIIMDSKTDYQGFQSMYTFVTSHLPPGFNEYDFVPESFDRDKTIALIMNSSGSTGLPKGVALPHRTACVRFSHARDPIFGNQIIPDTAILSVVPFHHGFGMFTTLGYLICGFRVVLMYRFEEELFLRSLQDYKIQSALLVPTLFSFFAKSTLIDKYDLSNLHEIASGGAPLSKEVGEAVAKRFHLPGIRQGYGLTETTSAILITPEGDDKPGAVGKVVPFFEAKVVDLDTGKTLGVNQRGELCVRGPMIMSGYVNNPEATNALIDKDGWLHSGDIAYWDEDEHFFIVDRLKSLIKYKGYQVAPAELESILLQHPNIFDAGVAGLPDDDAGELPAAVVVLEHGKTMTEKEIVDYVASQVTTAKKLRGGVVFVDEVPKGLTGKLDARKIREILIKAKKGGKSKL

On to `COc1ccc(Cl)cc1C(=O)NCCc1ccc(S(=O)(=O)NC(=O)NC2CCCCC2)cc1`, for which the Potency result in [1], in test [3], in test [4], in [7], in [8] and in test [9] was “inactive” each time. Besides, the molecule was called inactive in test [2], in test [5] and in test [6].

Regarding `O=C(O)CC(C(=O)O)C(CC(=O)O)C(=O)O` (stereo not drawn), the Potency result in test [1], in test [3], in [4], in [7], in test [10] and in test [8] was “inactive” throughout. Also, the outcome in test [2] was inactive.

As for `COc1ccc2cc([C@H](C)C(=O)O)ccc2c1`, the Potency result in [1], in [7], in test [8] and in test [9] was “inactive” each time. For the same molecule, the call in test [2], in [5] and in [6] was inactive.

Take `CC1=CCC2CC1C2(C)C` (stereo not drawn): the Potency entry in test [1], in test [3], in test [4], in [7], in test [10] and in [8] was “inactive” each time. Moreover, in test [9], the Potency entry was “inactive”. Further, in test [2], the result was inactive.

For `CC(=O)CC(=O)Nc1ccccc1C`, the Potency entry in [1], in test [3], in [4], in test [7], in test [10] and in test [8] was “inactive” throughout. In test [2], the molecule was called inactive.

Turning to `Fc1ccc(Br)cc1`, the Potency entry in test [1], in test [3], in [4], in [7], in [10] and in test [8] was “inactive” in each case. Besides, the Potency result in [9] was “inactive”. Also, the outcome in test [2] was inactive.

Take `C/C=C1/CC2C=CC1C2` (stereo not drawn): the Potency result in test [1], in test [3], in test [4], in [7], in [10] and in test [8] was “inactive” in each case. For the same molecule, the outcome in test [2] was inactive.

As for `CCc1cccc(C)c1N`, the Potency entry in [1], in test [3], in [4], in [7], in test [10] and in test [8] was “inactive” throughout. Besides, the Potency entry in test [9] is “inactive”. For the same molecule, the molecule was called inactive in [2].

`O=C(Oc1ccccc1)c1ccccc1`: the Potency result in test [1], in test [3], in test [4], in test [7], in [8] and in [9] was “inactive” in each case. In addition, in test [2], the molecule was called inactive. Besides, in test [10], the Potency result is “inactive and 71 µM (active)”.

As to `CC(=O)Nc1ccccc1`, the Potency entry in test [1], in [3], in [4], in test [7], in test [10] and in [8] was “inactive” in each case. Further, the Potency result in test [9] is “inactive”. In addition, in test [2], the molecule was called inactive.

With `O=C(CC(C(=O)OC1CCCCC1)S(=O)(=O)O)OC1CCCCC1` (stereo not drawn), the Potency entry in [1], in test [3], in test [4], in test [7], in [10] and in [8] was “inactive” throughout. In addition, the Potency result in test [9] is “inactive”. In addition, the molecule was classed as inactive in test [2].

Consider `O=C(O)c1cc(C(=O)O)cc(S(=O)(=O)O)c1`, for which the Potency entry in test [1], in [3], in test [4], in test [7], in test [10] and in test [8] was “inactive” each time. Further, in [9], the Potency result is “inactive”. For the same molecule, in [2], the outcome was inactive.

`O=C(O)c1ccccc1C(c1ccc(O)cc1)c1ccc(O)cc1`: the Potency result in [1], in test [3], in test [4], in test [7], in [10] and in test [8] was “inactive” in each case. Besides, the call in test [2] was inactive.

For `CCC(O)OC(O)CC` (stereo not drawn), the Potency result in test [1], in test [3], in [4], in [7], in [10] and in [8] was “inactive” in each case. Moreover, the molecule was classed as inactive in [2].

For `FC(F)(F)c1ccc(Cl)c(Cl)c1`, the Potency result in [1], in test [7], in test [10], in [8] and in test [9] was “inactive” in each case. In addition, the call in test [2] was inactive.

Turning to `CCCCCCCCCCCCS`, the Potency result in test [1], in [3], in [4], in test [7], in test [10] and in test [8] was “inactive” in each case. For the same molecule, the Potency result in test [9] was “inactive”.

`CCCCCCCCCCCCc1ccccc1`: the Potency entry in test [1], in test [3], in test [4], in test [7], in test [10] and in test [8] was “inactive” throughout. Also, the Potency entry in [9] was “inactive”.

For the molecule `O=c1[nH]nnc2ccccc12`, the Potency entry in test [1], in test [7], in test [10], in [8] and in test [9] was “inactive” each time. The outcome in test [2] was inactive.

For `C#CCN(C)Cc1ccccc1`, the Potency result in test [1], in test [3], in test [4], in test [7], in test [10] and in test [8] was “inactive” throughout. Moreover, the molecule was called inactive in [5] and in test [6].

Turning to `CCCCCCCC(=O)OC`, the Potency result in test [1], in test [7], in test [10], in test [8] and in test [9] was “inactive” each time. Besides, the outcome in test [2] was inactive.

On to `Nc1ccccc1[N+](=O)[O-]`, for which the Potency entry in test [1], in test [3], in [7], in test [10], in [8] and in test [9] was “inactive” in each case.

On to `CCOC(=O)NNc1nncc2ccccc12`, for which the Potency result in [1], in test [3], in test [4], in test [7], in test [10] and in test [8] was “inactive” each time. The Potency result in [9] was “inactive”.

On to `CC1=C(C)S(=O)(=O)CCS1(=O)=O`, for which the Potency entry in test [1], in test [7], in [10], in [8] and in test [9] was “inactive” throughout.

For `CCC(O)OCCCOC` (stereo not drawn), the Potency entry in [1], in test [7], in test [10] and in [8] was “inactive” in each case. In addition, the call in [2] was inactive.

For the molecule `C[C@H]1C[C@H]2[C@@H]3CCC4=CC(=O)C=C[C@]4(C)[C@@]3(F)[C@@H](O)C[C@]2(C)[C@@]1(O)C(=O)CO`, the Potency result in test [1], in [7] and in test [8] was “inactive” throughout. Also, the call in test [2] was inactive.

Turning to `COc1cc(Cc2cnc(N)nc2N)cc(OC)c1OC`, the Potency entry in [1], in test [3], in test [4], in test [7], in [10] and in test [8] was “inactive” throughout. Also, the Potency entry in test [9] is “inactive”. The outcome in test [5] and in test [6] was inactive.
